Data reported in PubChem BioAssay (NCI).
The panel holds about 83,000 compounds, 20% with a hit somewhere; the sample as a whole holds those more often.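 48-hour exposure, single concentration, 96-well plates; percent growth endpoint where 0 means no net growth. Active: below 10.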 Active and inactive are the calls of the source.

These compounds were tested on OVCAR-8 ovarian (assay: NCI-60 one-dose screen, 48 h (100 = growth as untreated, 0 = no growth, -100 = all killed)). Conditions: 10 µM.
Description: Growth inhibition of the OVCAR-8 human tumor cell line is measured as a screen for anti-cancer activity. Cells are grown in 96 well plates and exposed to the test compound for 48 hours. Compounds are tested at a single concentration, which is 10^-5 M for most compounds. The reported endpoint is percent growth (GI% or GIPRCNT), where numbers from 0 - 100% represent growth inhibition, and numbers from -100% - 0 represent cell death. For example, a value of 40 represents 60% growth inhibition. A value of 0 means no net growth occurred over the course of the experiment. A value of -40 indicates 40% of cells at the beginning of the experiment died by the end of the experiment. A value of -100 means all cells are dead at the end of the experiment.
NCI-60 Human Tumor Cell Lines Screen was performed using the standard one-dose NCI protocol, which is described in more detail at https://dtp.cancer.gov/discovery_development/nci-60/default.htm.
Compounds with GIPRCNT values below 10 were considered active. Activity score was based on GIPRCNT using the following formula: […]
Score is 0 for GIPRCNT values of 100 or above, 50 for GIPRCNT values of 0, and 100 for GIPRCNT values of -100.
In the case of C=C1CCC2C3(C)COC(c4c(F)cccc4F)OC3CCC2(C)C1C/C=C1/C(=O)OCC1O (stereo not given), the growth is reported as -42.5% (active).
COc1ccc(OC)c(/C=N/NC(=O)c2ccc3nc(-c4ccc(Cl)cc4)[nH]c3c2)c1 was tested, and the growth was 82.8% (inactive).
In the case of N#Cc1c(NC(=O)c2ccc(C(F)(F)F)cc2)sc2c1CCC(=O)C2, the growth is reported as -32.3% (active).
With Cc1ccc(/C=C/C(=O)c2ccc(NC(=O)CSc3nnc(-c4c[nH]c5ccccc45)n3-c3ccccc3)cc2)c(C)c1 the growth was 1.17% (active).
In the case of Nc1nc(Nc2ccccc2)nn1Cc1c(Cl)cccc1Cl, the growth is reported as 42.3% (inactive).
With COc1cnc2c(c1)C(=O)c1c-2n(CCCNC(C)C)c(=O)c2cc(OC)c(OC)cc12 the growth was 37% (inactive).
CCOc1ccc(Nc2nc3ccccc3nc2Nc2ccc(OCC)cc2)cc1 was tested, and the growth was 58.3% (inactive).
C/C(=C\CC/C=C(\C)CC/C=C(\C)CC[C@@H](O)C(C)(C)O)CC/C=C(\C)CC[C@@H](O)C(C)(C)O was tested, and the growth was 47.6% (inactive).
With CC1=N/C(=C\c2ccc(N(C)C)cc2)C(=O)N1CCc1ccc(S(N)(=O)=O)cc1 the growth was 97.9% (inactive).
In the case of Nc1cc(-c2cccc(C(=O)NCc3ccc4c(c3)OCO4)c2)ccn1, the growth is reported as 103% (inactive).
In the case of Nc1n[nH]c2cccc(C#Cc3cccc(NC(=O)Nc4cc(C(F)(F)F)cc(C(F)(F)F)c4)c3)c12, the growth is reported as -5.59% (active).
With COc1cc(/C=C/C(=O)c2cc(OC)c(OC)c(OC)c2)ccc1Oc1nc(Nc2ccc(F)cc2)nc(N(C)C)n1 the growth was -59.6% (active).
For O=C(Nc1ccc(F)c(Cl)c1)c1cc(-c2ccc(F)cc2F)ccc1O, the growth was 6.82% (active).
With O=c1oc2ccc(-c3ccc(F)cc3F)cc2c(=O)n1-c1ccc(Cl)c(C(F)(F)F)c1 the growth was 6.71% (active).
In the case of CN1CCN(c2ccc(Nc3nc(N4CCN(S(=O)(=O)c5ccc(Cl)cc5)CC4)c4sccc4n3)cc2)CC1, the growth is reported as -82.9% (active).
In the case of O=c1[nH]c2ccc(Cl)cc2cc1CSc1ccc(Nc2nccc(-c3ccc4ccccc4c3)n2)cc1, the growth is reported as 9.55% (active).
With N#Cc1c(Cl)nc(SCc2ccc(F)cc2)nc1-c1ccc(F)cc1 the growth was 89.2% (inactive).
In the case of CN1C(=O)N(C)C2SC(N/N=C/c3ccc(F)cc3)=NC21 (stereo not given), the growth is reported as 66.8% (inactive).
For CN1CCN(c2ccc(C(=O)/C=C/c3ccc(C#N)cc3)cc2)CC1, the growth was 92% (inactive).
O=C(Nc1cccc(C(F)(F)F)c1)c1cncc(C#Cc2cnc3ccc(N4CCOCC4)nn23)c1 was tested, and the growth was 3.84% (active).
In the case of CCOc1ccc(/C=N/NC(=O)Cn2nc(Cc3ccccc3)c3onc(C)c3c2=O)cc1, the growth is reported as 5.16% (active).
For CN1C(=O)N(C)C2SC(N/N=C/C=C/c3ccccc3)=NC21 (stereo not given), the growth was 93.1% (inactive).
With O=c1cc(-c2ccccc2)oc2cc(OCCCCNCc3ccccc3)cc(O)c12 the growth was 52.6% (inactive).
N#Cc1c(NC(=O)c2ccc(C(F)(F)F)c(Cl)c2)sc2c1CCC(=O)C2 was tested, and the growth was -34% (active).
With O=C(/C=C/Nc1ccc(F)cc1F)c1ccc2c(c1)Nc1ccccc1S2 the growth was 64.6% (inactive).
In the case of Cc1cc2nc3c4ccccc4n(CCO)c3nc2cc1C, the growth is reported as 72.7% (inactive).
O=C(N/N=C/c1ccc(-c2cccc([N+](=O)[O-])c2)o1)c1[nH]c2ccc(Br)cc2c1-c1ccccc1 was tested, and the growth was -19.9% (active).
COc1cc2c(cc1OC)CN(CCCCOc1cc(O)c3c(=O)cc(-c4ccccc4)oc3c1)CC2 was tested, and the growth was 85.1% (inactive).
CCOC(=O)C(Cc1ccccc1)N1C(=O)/C(=C/N2N=C(c3ccc(OC)cc3)CC2c2ccc3ccccc3c2)SC1=S (stereo not given) was tested, and the growth was 17.1% (inactive).
With O=C(c1ccc(Cl)cc1)C1[C@H](c2ccccc2Br)[C@@H](c2ccccc2)NC12C(=O)Nc1ccc(Br)cc12 (stereo not given in full) the growth was 13.7% (inactive).
For COc1ccc(C(=O)/C=C/c2ccc(Cl)c(C(F)(F)F)c2)cc1S(N)(=O)=O, the growth was -73.4% (active).
For CCOP(=O)(OCC)O[C@H]1CC[C@]2(C)[C@H]3CC[C@@H]4[C@@H]([C@](C)(O)CCC=C(C)C)CC[C@@]4(C)[C@]3(C)CC[C@H]2C1(C)C, the growth was 32.9% (inactive).
With CC(=O)NNc1ccc2nnc(-c3ccc(Br)cc3)n2n1 the growth was 105% (inactive).
For COc1cccc2nc(Nc3ccc(F)c(NC(=O)c4ccc(CN5CCN(C)CC5)c(C(F)(F)F)c4)c3)ccc12, the growth was 30.9% (inactive).
For Cc1cc(C)cc(Oc2cccc(-c3c(C)nnn3C3CCN(CCN(C)C)CC3)n2)c1, the growth was 35.9% (inactive).
COc1ccsc1/C=N/NC(=O)c1[nH]c2ccc(Br)cc2c1-c1ccccc1 was tested, and the growth was -16.2% (active).
CC(=C(c1ccc(OCCCN(C)C)cc1)c1ccc(OCCCN(C)C)cc1)c1ccccc1 was tested, and the growth was -72.7% (active).
With COc1ccc2[nH]c(O)c(N=NC(=O)COc3ccc(NC(=O)Nc4ccc(Cl)c(Cl)c4)cc3)c2c1 the growth was -69.2% (active).
Cc1ccc(CSc2nc(-c3ccc(F)cc3)c(C#N)c(=O)[nH]2)cc1 was tested, and the growth was 97.8% (inactive).
With O=C(NO)c1ccc(CNC(=O)[C@H]2Cc3c([nH]c4ccccc34)[C@H](c3ccccc3)N2)cc1 the growth was 24.7% (inactive).
